Shiga inhibitor = Shiga toxin inhibition; AID 2315; Vero cells, Shiga toxin protein synthesis inhibition reporter; inhibition, % at 38.7 µM; actives 9.2% (n = 290,000); in the data active means inhibition mostly above about 28%, no sharp cut-off; inactive means mostly below about 43%
Pf growth 96h = inhibits malaria parasite growth, 96 h | Potency, µM (highest dose often 28.7 µM), actives largely listed as inhibitors | P. falciparum luciferase reporter growth, 96 h | actives 6.9% (n = 320,000)
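Plates of compound plus infected erythrocytes (2% hematocrit, 0.05% parasitemia final) incubate 96 hours, 37 C, 5% CO2. Detection reagent added; reduced luminescence from the parasites' luciferase reporter flags inhibition.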
AMA1 RON2 block = AMA1-RON2 (P. falciparum) interaction inhibition; AlphaScreen AMA1-biotinylated RON2 peptide binding; Potency, µM (series often up to 58.2 µM), most hits filed as inhibitors; actives 0.2% (n = 360,000); AID 720542; further: nearly all actives have a fitted effect of over 45% in size
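AMA1 (3D7) with his tag at 25 nM final met compounds first, then biotinylated RON2 peptide at 25 nM; detection used donor plus acceptor beads, 10 µg/mL apiece, read by AlphaScreen after 30 min at room temperature.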
Pf growth 48h = P. falciparum growth inhibition at 48 hours (one generation); P. falciparum luciferase growth in erythrocytes, 48 h; AID 504832; actives 5.9% (n = 310,000); Potency, µM (series often up to 28.7 µM), actives largely listed as inhibitors
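A one-generation exposure of luciferase-tagged malaria parasites in RPMI 1640/Albumax erythrocyte culture, 37 C and 5% CO2. Inhibition is inferred from decreased luminescence after adding detection reagent.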
HCV inh = blocks hepatitis C virus. AID 651820. actives 3.4% (n = 340,000). Potency, µM (titrated, usually from 41.8 µM), usual class: inhibitors. Huh7.5.1 HCVcc-Cre infection, luciferase reporter, 44 h
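Luciferase read-out (15 sec integration) after a 15 min room-temperature substrate step quantifies HCVcc-Cre infection. Cells, 1,000 per well, had compound added 4 h post-plating, then virus at ~0.5 moi, and were cultured 44 h.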
Cycloheximide cs = affects cycloheximide protein synthesis inhibition readout, counter-screen. actives 12% (n = 300,000). max response, %. cell reporter, cycloheximide protein synthesis inhibition counterscreen; in the data active means max response mostly above about 13%, no sharp cut-off; inactive means mostly below about 14%; further: read at 38.3 µM for the half of the compounds with a filed dose
Hits are given with their value; [ ] = another dose, or the depositor's remark. A selection: hits, their analogues and other compounds. The true share with any hit is near 21%. Unless noted, the call rests on the fitted dose curve; in most records, active means well fitted curve in the direction sought with a large enough effect; inconclusive means small, poorly fitted or top-dose-only effect, or another doubt; inactive means no such curve, though single readings can be large; an effect the other way counts as inactive or inconclusive.

Screening Cc1c(/C=N\NC(=O)c2csc3ccccc23)cnn1C returned Shiga inhibitor 27, Pf growth 96h inactive, AMA1 RON2 block inactive, Pf growth 48h inactive, HCV inh inconclusive and Cycloheximide cs inactive.
Screening O=C(Nc1ccc(N2CCOCC2)c(Cl)c1)c1ccc(Br)o1 returned Shiga inhibitor 110, Pf growth 96h inactive, AMA1 RON2 block inactive, Pf growth 48h inconclusive, HCV inh 10µM and Cycloheximide cs 79.
Screening COC(=O)C(C)n1cnc2c(cnn2-c2ccc(Cl)cc2)c1=O (stereo not drawn) returned Shiga inhibitor 69, AMA1 RON2 block inactive, Pf growth 48h inactive, HCV inh inconclusive and Cycloheximide cs 54.
`COc1ccc(-c2coc3c(C(=O)NCc4cccs4)cccc23)c(C)c1` gave AMA1 RON2 block inactive.
For Cc1ccc(CN2CC(C(=O)NCCC3=CCCCC3)CC2=O)cc1 (stereo not drawn) the results were Pf growth 96h inconclusive, AMA1 RON2 block inactive, Pf growth 48h inconclusive and HCV inh inactive.
For CCOC(=O)n1c(=O)oc2cc(S(=O)(=O)N3CCCCC3)ccc21 the results were Shiga inhibitor inactive, Pf growth 96h 0.0029µM, AMA1 RON2 block inactive, Pf growth 48h inconclusive, HCV inh inactive and Cycloheximide cs inactive.
Screening Cn1nc(CC(=O)NC2CCCCCC2)c2ccccc2c1=O returned Shiga inhibitor inactive, Pf growth 96h inactive, AMA1 RON2 block inactive, HCV inh 3.2µM and Cycloheximide cs inactive.
Screening COc1ccc(-c2nc3c(s2)CN(S(C)(=O)=O)CC3)cc1OC returned Shiga inhibitor inactive, Pf growth 96h inactive, AMA1 RON2 block inactive, Pf growth 48h inactive, HCV inh inactive and Cycloheximide cs inactive.
Screening COc1ccc(Cl)cc1NC(=O)CN(C)CC(=O)Nc1ccccc1-c1ccccc1 returned Shiga inhibitor inactive, Pf growth 96h 11.7µM, AMA1 RON2 block inactive, Pf growth 48h inconclusive, HCV inh inconclusive and Cycloheximide cs inactive.
`CC(NC(=O)c1ccccc1F)c1nnc(SCC(=O)Nc2nnc(C3CC3)s2)n1C` (stereo not drawn) gave Pf growth 96h inactive, AMA1 RON2 block inactive, Pf growth 48h inactive and HCV inh inactive[8.37 µM].
For c1ccc(-n2cnc3cc(NCc4cccs4)ccc32)cc1 the results were Shiga inhibitor 76.6, Pf growth 96h inactive, AMA1 RON2 block inactive, Pf growth 48h inactive, HCV inh inactive and Cycloheximide cs 87.5.
`CC(=O)N1CCCc2cc(S(=O)(=O)N3CCC(C)CC3)ccc21` gave Shiga inhibitor inactive, Pf growth 96h inconclusive, AMA1 RON2 block inactive, Pf growth 48h inactive, HCV inh inactive and Cycloheximide cs inactive.
Screening O=C(CCc1nnc(COc2ccccc2)o1)NCc1ccc(Cl)s1 returned Shiga inhibitor inactive, Pf growth 96h 15µM, AMA1 RON2 block inactive, Pf growth 48h inactive, HCV inh inactive and Cycloheximide cs inactive.
For C=Cn1c(C(=O)O)cc(CC)c1-c1ccccc1 the results were Shiga inhibitor inactive, Pf growth 96h 1.47µM, AMA1 RON2 block inactive, Pf growth 48h inactive, HCV inh inactive and Cycloheximide cs inactive.
Cc1cc(C(=O)CSc2nc3ccccc3c(=O)n2C)c(C)n1CC1CCCO1 (stereo not drawn) was read as Shiga inhibitor inactive, Pf growth 96h inconclusive, Pf growth 48h inactive and Cycloheximide cs inactive.
`CC(C)(CNC(=O)c1ccc(-c2ccccc2Cl)o1)N1CCOCC1` gave Pf growth 96h inactive, AMA1 RON2 block inactive, Pf growth 48h inactive and HCV inh inactive.
For Cc1csc(Nc2ccccc2)n1 the results were Shiga inhibitor 44.3, Pf growth 96h inactive, AMA1 RON2 block inactive, Pf growth 48h inactive, HCV inh inactive and Cycloheximide cs 22.6.
For COc1ccccc1NC(=O)c1ccc(NC(=O)CNC(=O)c2ccc(OC)c(OC)c2)cc1 the results were Shiga inhibitor inactive, Pf growth 96h inconclusive, AMA1 RON2 block inactive, Pf growth 48h inconclusive, HCV inh inactive and Cycloheximide cs inactive.
COCCn1nnnc1C(c1cccs1)N1CCN2CCCC2C1 (stereo not drawn) was read as Shiga inhibitor 54, Pf growth 96h inactive, AMA1 RON2 block inactive, Pf growth 48h inactive, HCV inh inactive and Cycloheximide cs 14.
Cc1c(C)n(-c2ccccc2)c2ncnc(NCCCN(C)C)c12 was read as Shiga inhibitor inactive, Pf growth 96h inactive, AMA1 RON2 block inactive, Pf growth 48h inactive, HCV inh inactive and Cycloheximide cs inactive.
For Cc1ccc(C(=O)N/N=C\c2ccccc2[N+](=O)[O-])cn1 the results were Shiga inhibitor inactive, Pf growth 96h inconclusive, AMA1 RON2 block inactive, Pf growth 48h inactive, HCV inh inactive and Cycloheximide cs 23.4.
O=C(Nc1nnc(-c2ccccc2)o1)Nc1ccccc1Cl was read as Shiga inhibitor inactive, Pf growth 96h inconclusive, AMA1 RON2 block inactive, Pf growth 48h inactive, HCV inh inactive and Cycloheximide cs 15.
Screening CCSc1nnc(NC(=O)c2c(C)noc2C)s1 returned Shiga inhibitor inactive, Pf growth 96h inconclusive, AMA1 RON2 block inactive, Pf growth 48h inactive, HCV inh inactive and Cycloheximide cs 16.4.
For CCOc1ccccc1Nc1ccc(C(=O)O)cc1N the results were Shiga inhibitor inactive, Pf growth 96h inconclusive, AMA1 RON2 block inactive, Pf growth 48h inactive, HCV inh inactive and Cycloheximide cs inactive.
Screening COc1ccc(C(=O)Nc2c(Cl)cc(Cl)cc2C(=O)N2CCOCC2)cc1 returned Shiga inhibitor inactive, Pf growth 96h inactive, AMA1 RON2 block inactive, Pf growth 48h inactive, HCV inh inactive and Cycloheximide cs inactive.
For O=C(CCn1cccc1)NCc1ccccc1 the results were Shiga inhibitor inactive, Pf growth 96h 8.3µM, AMA1 RON2 block inactive, Pf growth 48h inactive, HCV inh inactive and Cycloheximide cs inactive.
For COc1ccccc1-n1c(CNc2c(C)cccc2C)nnc1SCC(=O)N1CCOCC1 the results were Shiga inhibitor inactive, Pf growth 96h 12µM, AMA1 RON2 block inactive, Pf growth 48h inactive, HCV inh inactive and Cycloheximide cs inactive.
Screening O=C(CN(C(=O)CCC(=O)Nc1ccccn1)c1ccc(F)cc1)NCCc1ccccc1 returned Shiga inhibitor inactive, Pf growth 96h inactive, AMA1 RON2 block inactive, Pf growth 48h inactive, HCV inh inactive and Cycloheximide cs inactive.
Cc1ccc([C@@H]2CC=C(C(=O)O)[C@H](c3cccc(Cl)c3)N2S(=O)(=O)c2ccccc2C)cc1 was read as AMA1 RON2 block inactive and HCV inh inactive.
`Cc1nn(C)c(C)c1N=Cc1c(O)ccc2ccccc12` gave Shiga inhibitor inactive, Pf growth 96h 8.3µM, AMA1 RON2 block inactive, HCV inh inactive and Cycloheximide cs inactive.
Cc1cccc(NC(=O)NCc2ccccn2)c1 was read as Shiga inhibitor 51, Pf growth 96h inactive, AMA1 RON2 block inactive, Pf growth 48h inconclusive, HCV inh inactive and Cycloheximide cs 27.
COc1ccc(C(=O)COC(=O)CN2C(=O)c3ccccc3C2=O)c(OC)c1 was read as Shiga inhibitor inactive, Pf growth 96h inactive, AMA1 RON2 block inactive, Pf growth 48h inconclusive, HCV inh inactive and Cycloheximide cs inactive.
CCOC(=O)Cn1cnc2c(nnn2-c2cccc(OC)c2)c1=O was read as Shiga inhibitor inactive, Pf growth 96h inactive, AMA1 RON2 block inactive, Pf growth 48h inactive, HCV inh inactive and Cycloheximide cs inactive.
`O=C(CCN1CCOCC1)N1CCCC(Nc2cccc(F)c2)C1` (stereo not drawn) gave Shiga inhibitor inactive, Pf growth 96h inconclusive, AMA1 RON2 block inactive, Pf growth 48h inactive, HCV inh inactive and Cycloheximide cs inactive.
